High-throughput results from PubChem BioAssay.
An excerpt weighted towards active compounds, which were near 1.3% of everything screened.
SSB-PriA inh – inhibitors of Klebsiella pneumoniae PriA binding to SSB C-terminal tail | AlphaScreen SSBct-PriA binding, biotinylated peptide | inhibition, % at 33 µM | actives 0.6% (n = 430,000); in the data active means inhibition mostly above about 37%, no sharp cut-off; inactive means mostly below about 20%;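 further: plate controls were negative control peptide for no effect and reference peptide for full effect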
3CLpro inhibitor – SARS-CoV 3CLpro protease inhibition; inhibition, % at 6 µM; P0C6X7; AID 1706; recombinant SARS-CoV 3CLpro, quenched FRET peptide cleavage; actives 0.14% (n = 290,000); in the data active means inhibition above about 12%
Mtb hypoxia inh – Mtb hypoxia fluorescent reporter inhibition; M. tuberculosis hypoxia-regulated fluorescent reporter, fluorescence; fluorescence inhibition, % (no concentration beside the values); actives 0.1% (n = 300,000); in the data active means fluorescence inhibition mostly above about 23%, no sharp cut-off; inactive means mostly below about 17%
CCHF vOTU inh-1 – blocks the CCHF virus ovarian tumor domain protease; actives 0.55% (n = 370,000); AID 651958; inhibition, % at 11.5 µM; CCHFV vOTU protease, Pep-AMC fluorescence; further: 0% = vehicle wells with enzyme and 100% = no enzyme wells
DUSP3 inh – inhibitors of human VHR1 phosphatase (DUSP3); recombinant VHR phosphatase, pNPP absorbance; inhibition, % at 13.3 µM; actives 0.52% (n = 290,000); in the data active means inhibition above about 50%
Target sequence (P51452 whole entry, looked up): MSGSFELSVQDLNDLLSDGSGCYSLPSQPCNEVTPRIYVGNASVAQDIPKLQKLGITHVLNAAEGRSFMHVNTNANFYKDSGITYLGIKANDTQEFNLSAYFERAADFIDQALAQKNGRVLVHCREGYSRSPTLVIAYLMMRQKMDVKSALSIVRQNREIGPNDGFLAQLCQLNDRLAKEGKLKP
CCHF vOTU inh-2 – confirmation of CCHF virus vOTU protease inhibitors | shares compounds with CCHF vOTU inh-1 | Recombinant CCHFV vOTU, Pep-AMC fluorescence | inhibition, % at 11.5 µM | actives 17% (n = 1,900) | AID 686976
* hit, by the source's call. Unless noted, no stated cut-off is given here; in the data, active means inhibition above about 30%; inactive means the rest.

Screening CC(C)C[C@H]1CN([C@@H](Cc2ccc(O)cc2)CN2CCCC2CN2C(=S)NC[C@@H]2Cc2ccccc2)C(=S)N1CC1CCCCC1 (stereo not given in full) returned CCHF vOTU inh-1 30* and CCHF vOTU inh-2 -9.
Screening CCc1ccc(S(=O)(=O)/N=C2\C=C(Nc3cccc(C(=O)O)c3)C(=O)c3ccccc32)cc1 returned 3CLpro inhibitor 6, CCHF vOTU inh-1 137*, DUSP3 inh 35 and CCHF vOTU inh-2 115*.
`CC(C)C(=O)Nc1ccc(C(=O)N/N=C/c2cc(Br)cc(Br)c2O)cc1` gave 3CLpro inhibitor 0, CCHF vOTU inh-1 32*, DUSP3 inh 16 and CCHF vOTU inh-2 -3.
For Cc1nsc(C(=O)N(CCO)Cc2ccccc2)n1 the results were SSB-PriA inh -10.
CNC(=O)C(=O)NCc1ccc(Cl)cc1 was read as SSB-PriA inh 1.
CCOC(=O)c1c(C)n(Cc2ccccc2)c2ccc(OCC(O)Cn3nc(C)cc3C)cc12 (stereo not given) was read as SSB-PriA inh 25, 3CLpro inhibitor 1, CCHF vOTU inh-1 21 and DUSP3 inh 0.
Screening Cc1ccc(-n2c(Cc3cccn3C)nnc2SCC(=O)Nc2ccccc2)cc1 returned SSB-PriA inh 42.
For CC(C)N(C)C1=CC(=O)C(N(C)C(C)C)=CC1=O the results were SSB-PriA inh -6, Mtb hypoxia inh 16, CCHF vOTU inh-1 44* and CCHF vOTU inh-2 -2.
C#CCSc1nnc(-c2cccc3ccccc23)o1 was read as SSB-PriA inh -87, 3CLpro inhibitor -1 and CCHF vOTU inh-1 0.
`CCOC(=O)Nc1ccc(NCc2ccc(F)cc2)nc1N` gave SSB-PriA inh 4, Mtb hypoxia inh -3, CCHF vOTU inh-1 67* and CCHF vOTU inh-2 -5.
For CC(=O)Nc1ccc(NC(=O)c2ccc(S(=O)(=O)N3CCCCCC3)cc2)cc1 the results were CCHF vOTU inh-1 43* and CCHF vOTU inh-2 0.
For COc1ccc(CCN2CCCC(CN(C)Cc3cc(OC)ccc3OC)C2)cc1 (stereo not given) the results were SSB-PriA inh 3, 3CLpro inhibitor -6, Mtb hypoxia inh -5, CCHF vOTU inh-1 -4 and DUSP3 inh -2.
O=C(CCS(=O)(=O)c1ccc(Cl)cc1)Nc1nnc(-c2ccno2)o1 was read as SSB-PriA inh -15.
CCN(CC)c1nc(N)c2c(N)n(-c3ccccc3C)c(=S)c(C#N)c2c1C#N was read as SSB-PriA inh 16, 3CLpro inhibitor -2, Mtb hypoxia inh 1, CCHF vOTU inh-1 34*, DUSP3 inh -8 and CCHF vOTU inh-2 39*.
CN1CCc2nc(SCC(=O)Nc3ccc(OC(F)(F)F)cc3)c(C#N)c(-c3cccs3)c2C1 was read as SSB-PriA inh -3, 3CLpro inhibitor 2, Mtb hypoxia inh 6, CCHF vOTU inh-1 35*, DUSP3 inh 11 and CCHF vOTU inh-2 -7.
Cc1ccc(-n2c(=O)c3oc4ccccc4c3n(CC(=O)c3ccccc3)c2=O)cc1 was read as SSB-PriA inh 9.
`CCc1c(C)nc2n(c1=O)C[C@H](C(=O)N1CCN(Cc3ccccn3)CC1)CS2` gave SSB-PriA inh -16.
For CCn1c(COc2ccc3ccccc3c2C)nnc1SCC(=O)Nc1cccc(C(=O)O)c1 the results were SSB-PriA inh -7, 3CLpro inhibitor -2, Mtb hypoxia inh 3, CCHF vOTU inh-1 33*, DUSP3 inh 10 and CCHF vOTU inh-2 4.
For Cc1cccc2c(=O)c(-c3ccc(Cl)cc3)c(NC(=O)c3ccco3)oc12 the results were SSB-PriA inh 0, 3CLpro inhibitor 4, Mtb hypoxia inh -6, CCHF vOTU inh-1 30*, DUSP3 inh 6 and CCHF vOTU inh-2 -6.
For C=CCn1c(=NC(=O)CC)sc2cccc(C)c21 the results were SSB-PriA inh -15.
`O=C(O)c1ccc(NC2=C/C(=N/S(=O)(=O)c3cccs3)c3ccccc3C2=O)cc1` gave CCHF vOTU inh-1 110* and CCHF vOTU inh-2 105*.
For O=C1Nc2cc(C(=O)NCC3CCCO3)ccc2S/C1=C/c1ccccc1F (stereo not given) the results were SSB-PriA inh -9, 3CLpro inhibitor 6, Mtb hypoxia inh 9, CCHF vOTU inh-1 31*, DUSP3 inh 54* and CCHF vOTU inh-2 -23.
`NS(=O)(=O)c1ccc(NC(=O)COC(=O)c2ccc([N+](=O)[O-])s2)cc1` gave SSB-PriA inh 0, 3CLpro inhibitor -1, Mtb hypoxia inh 11, CCHF vOTU inh-1 74*, DUSP3 inh 14 and CCHF vOTU inh-2 63*.
`C=CCOc1c(Cl)cc(CNc2ccc(N(C)C)cc2)cc1OC` gave SSB-PriA inh 69, 3CLpro inhibitor 3, Mtb hypoxia inh 4, CCHF vOTU inh-1 69*, DUSP3 inh 8 and CCHF vOTU inh-2 -6.
`COc1ccc(Br)c(C(=O)NCc2nc(C)no2)c1` gave SSB-PriA inh 0.
CCOCC(=O)NC[C@@](C)(O)Cc1ccco1 was read as SSB-PriA inh -9.
`CN(C)c1ccc(C=Nc2ccc(N(C)C)cc2)cc1` gave SSB-PriA inh 68, 3CLpro inhibitor 0, CCHF vOTU inh-1 68*, DUSP3 inh 26 and CCHF vOTU inh-2 4.
`Cc1ccc([N+](=O)[O-])cc1N(CC(=O)Nc1ccc(S(=O)(=O)Nc2cccc(C(F)(F)F)c2)cc1)S(C)(=O)=O` gave SSB-PriA inh -2, 3CLpro inhibitor 6, Mtb hypoxia inh 16, CCHF vOTU inh-1 30*, DUSP3 inh 4 and CCHF vOTU inh-2 -9.
For Cc1c(C#N)c(O)[nH]c(=O)c1N=Nc1ccc(Cl)c(C(=O)O)c1 the results were SSB-PriA inh -2, 3CLpro inhibitor -2, Mtb hypoxia inh 3, CCHF vOTU inh-1 31* and CCHF vOTU inh-2 -3.
Screening COc1ccc2nc3oc(C(=O)NCCCOC(C)C)cc3cc2c1 returned SSB-PriA inh 1, 3CLpro inhibitor -2, Mtb hypoxia inh -4, CCHF vOTU inh-1 -82 and DUSP3 inh 17.
For Cc1cc(C)c2nc(N3C(=O)C(O)=C(C(=O)c4ccco4)C3c3cccc(O)c3)sc2c1 (stereo not given) the results were SSB-PriA inh -3, Mtb hypoxia inh 1, CCHF vOTU inh-1 36* and CCHF vOTU inh-2 -1.
NS(=O)(=O)c1ccc(CNC(=O)CN2CCN(c3ccc4c(c3)OCO4)C2=O)cc1 was read as SSB-PriA inh -7.
CN(C)c1nccnc1O[C@H]1CCCN(C(=O)c2ccco2)C1 was read as SSB-PriA inh -8.
`COc1cccc2c1C(=O)c1c(O)c3c(c(O)c1C2=O)C[C@](O)(C(C)=O)C[C@H]3O[C@@H]1C[C@@H](N)[C@@H](O)[C@@H](C)O1` gave SSB-PriA inh 33, CCHF vOTU inh-1 31* and CCHF vOTU inh-2 -7.
For O=C(CCNS(=O)(=O)c1ccc(OC(F)(F)F)cc1)NCCc1c[nH]c2ccccc12 the results were SSB-PriA inh -7, Mtb hypoxia inh -8, CCHF vOTU inh-1 30* and CCHF vOTU inh-2 -24.
CCC(C(=O)NCC1CCCO1)N(C(=O)CNS(=O)(=O)c1ccccc1)c1ccc(F)cc1 (stereo not given) was read as SSB-PriA inh -21, 3CLpro inhibitor 0, Mtb hypoxia inh 1, CCHF vOTU inh-1 -2 and DUSP3 inh 7.
Cc1cc(NS(C)(=O)=O)c(=O)n(Cc2cccc(C(F)(F)F)c2)c1 was read as CCHF vOTU inh-1 31* and CCHF vOTU inh-2 -25.
